Screening results as filed in PubChem BioAssay.
A selection: hits, their analogues and other compounds. The true share with any hit is near 7.8%.
HCMV inh – inhibitors of human cytomegalovirus; HFF cells, HCMV-luciferase reporter, 72 h; hits give low values; activity change, negative = inhibition, % at 57.5 µM; 410,000 compounds, 4.5% hits; in the data active = activity change below about -60%; inconclusive = no clear call, values can overlap the other calls; inactive = above about -39%
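After 16 h attachment at 37C, HFF cells received test compound and HCMV-luciferase (1 PFU/cell); reporter luminescence read 72 h later, data normalized against buffer-only and known inhibitor Salinomycin.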
VACV mCherry inh – inhibitors of vaccinia virus infection (mCherry reporter signal) | Vaccinia virus mCherry reporter infection, fluorescence | Potency, µM (top dose mostly 36.5 µM), hits mostly inhibitors | 310,000 compounds, 0.63% hits | AID 720579; calls by dose curve; tested in A549 cells; note: nearly all actives have a fitted effect of over 35% in size
HCV inh – HCV inhibition. Huh7.5.1 HCVcc-Cre infection, luciferase reporter, 44 h. Potency, µM (series often up to 41.8 µM), actives largely listed as inhibitors. 340,000 compounds, 3.4% hits; active = well fitted inhibition curve with a large enough effect; inconclusive = small, poorly fitted or top-dose-only effect, or another doubt; inactive = no such curve, though single readings can be large or run the other way
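Luciferase read-out (15 sec integration) after a 15 min room-temperature substrate step quantifies HCVcc-Cre infection. Cells, 1,000 per well, had compound added 4 h post-plating, then virus at ~0.5 moi, and were cultured 44 h.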
Marburg entry inh – blocks Marburg virus binding to or entry into cells; Marburg virus pseudotyped entry inhibition, cell reporter; Potency, µM (titrated, usually from 37.8 µM), actives largely listed as inhibitors; 300,000 compounds, 1.8% hits; AID 540276; calls by dose curve; tested in HEK293 cells
LASV entry inh – inhibitors of Lassa virus binding or cell entry; Lassa virus pseudotype entry inhibition, cell reporter; Potency, µM (doses to about 37.9 µM), hits mostly inhibitors; 300,000 compounds, 1.2% hits; calls by dose curve; tested in HEK293 cells; note: nearly all actives have a fitted effect of over 50% in size
VACV Venus inh – inhibitors of vaccinia virus (Venus reporter) | Potency, µM (titrated, usually from 36.5 µM), actives largely listed as inhibitors | AID 720580 | 330,000 compounds, 0.46% hits | Vaccinia virus Venus reporter expression, fluorescence; calls by dose curve; tested in A549 cells; note: nearly all actives have a fitted effect of over 30% in size
Hits are given with their value; 0 = inactive; ? = inconclusive; - = not tested or not shown; [ ] = dose if it differs, or a comment.

SMILES	HCMV inh	VACV mCherry inh	HCV inh	Marburg entry inh	LASV entry inh	VACV Venus inh
CNC(=O)c1ccc(CN(C)C(=O)/C=C/c2ccc(S(=O)(=O)N3CCCCCC3)cc2)cc1	-84.4	0	-	-	-	0
CCc1cccc(CC)c1NC(=O)NC1CCCCC1	0	0	0	?	0	0
Cc1cc(C(C)(C)C)cc(C)c1CCNC(=O)c1ccc[n+]([O-])c1	?	10µM	?	0.63µM	3.2µM	0
Cc1ccc(NC(=O)CSCn2nnc3c(=O)[nH]c(Cc4ccc(F)cc4)nc32)c(C)c1	0	0	-	0	0	0
Cc1cc2c(c(-c3cnccn3)c1)OC(CNC(=O)c1ccccc1C(F)(F)F)C2 (stereo not given)	-	0	-	-	-	0
CCCn1c(=O)c2ccccc2n2c(SCc3cc(=O)n4ccsc4n3)nnc12	-	-	-	0	-	-
Cc1cc(C)c(C(=O)Nc2ccccc2)c(SCC(=O)Nc2ccc(Br)cc2C)n1	-69	0	-	?	0	0
N=c1n(CCN2CCCCC2)c2ccccc2n1CC(O)COc1ccc(Cl)cc1Cl (stereo not given)	-99	0[7.34 µM]	-	5.6µM	?	0[7.34 µM]
COc1ccccc1C(=O)Nc1ccc2nc(SCCOc3ccccc3C)sc2c1	0	0	-	0	0	0
COc1ccc(C(=O)Nc2nc3n(n2)C(c2ccc(Cl)cc2)C=C(c2ccccc2)N3)cc1OC (stereo not given)	0	0	-	?	0	0
N/C(=N/OC(=O)c1ccccc1Cl)c1ncc([N+](=O)[O-])s1	0	0[7.34 µM]	11µM	?	?	0[7.34 µM]
C#CCCCON=C1C[C@@H](O)[C@H](O)[C@H]2[C@@H]3C(=O)N(Cc4ccccc4)C(=O)[C@@H]3CC[C@H]12	-	-	-	0	-	-
Fc1cccc(COc2ccccc2CNc2ccccc2)c1	0	0	?	?	0	0
C[C@@H](CN1CCC(Cc2ccccc2)CC1)[C@@H](O)c1ccc(O)cc1	0	0	?	?	?	0
COc1ccc(N2C(=O)[C@@H]3C[C@H]2CN3Cc2cccn2-c2ccccn2)cc1Cl	-	0	-	-	-	0
CCCn1c(CN(Cc2ccccc2)Cc2ccccc2)nc2c1c(=O)n(C)c(=O)n2C	-	0	7.94µM	?	0	0
Cc1ccc(-n2cc(CNCCCn3cccn3)c(-c3cccc(C)c3)n2)cc1	0	0	0	?	?	0
Cc1ccccc1Cn1cc(S(=O)(=O)c2ccc(C(C)C)cc2)c(=O)c2cc3c(cc21)OCO3	0	0	10µM	0	0	0
Cc1ccc(NC(=O)C2CCN(c3cc(C)nc4c(-c5ccc(Cl)cc5)c(C)nn34)CC2)c(C)c1	0	0	-	?	?	0
CCCCC(O)(c1ccc(CC)cc1)C(CN1CCOCC1)c1ccccc1 (stereo not given)	-71.3	-	?	-	-	-
CCOC(=O)c1ccc(NC(=O)Nc2cc3c(cc2N2CCCC2)n(C)c(=O)n3C)cc1	?	0	-	0	?	0
CCOC(=O)Cn1nc(C)c(NC(=O)COc2ccc(C)c(C)c2)c1C	-61	0	0	0	0	0
COCCn1c(CN(C)Cc2ccccc2)nc2c1c(=O)n(C)c(=O)n2C	0	0	?	-	-	0
Cc1ccc(CCNS(=O)(=O)c2c(C)nc3sc(C)c(C)n3c2=O)cc1	0	0	-	-	0	0
Cc1cccc(-n2c(SCc3cc(=O)n4ccsc4n3)nc3ccccc32)c1	0	0	7.9µM	0	0	0
SMILES	HCMV inh	VACV mCherry inh	HCV inh	Marburg entry inh	LASV entry inh	VACV Venus inh
C1NNCC12CNNC2	-	0	-	-	-	0
CCn1ccc(=N)cc1	0	-	0	0	0	0
CCC(C)(C)NC(=O)C(c1cccc(OC)c1OC)N(C(=O)CCC(=O)Nc1cc(C)on1)C(C)C (stereo not given)	-79	0	0	0	0	0
Cc1cccc(-n2c(=O)c3c(c4cc(C)ccc4n3C)n(CC(=O)NCC3CCCO3)c2=O)c1 (stereo not given)	-105.9	0	-	-	0	0
COc1ccc(OC)c(NC(=O)Cn2ccc3ccccc3c2=O)c1	0	0	-	0	0	0
Cc1nn(C)cc1C1C(C#N)=C(N)N(c2ccc(F)c([N+](=O)[O-])c2)C2=C1C(=O)CCC2 (stereo not given)	0	10µM	0	0	0	?
COc1cc(C2CC(=O)Nc3c2c(=O)[nH]c2nc4ccccc4n32)ccc1O (stereo not given)	0	0	-	0	0	0
